According to PubChem BioAssay (NCATS):
Results filed as inconclusive are left out. Active and inactive are the calls of the source. Unless noted, calls come from the whole dose curve; as a rule, active = well fitted curve in the direction sought with a large enough effect; inconclusive = small, poorly fitted or top-dose-only effect, or another doubt; inactive = no such curve, though single readings can be large; an effect the other way counts as inactive or inconclusive.

What was measured:
[1] = Cell Viability - LYMP2-024 (AID 988); note: nearly all actives have a fitted effect of over 60% in size; note: potency is the fitted concentration of half-maximal effect
Method in brief: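 qHTS cytotoxicity, human lymphoblastoid line, complete medium; 24 h cpd treatment, 37 C; CellTiter-Glo ATP luminescence readout; tetraoctylammonium bromide positive control; AC50 via Hill fit.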

[2] = Cell Viability - LYMP2-026 (AID 989);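 note: cells exposed to compound for 24 h at 37 °C; % is set by controls: 0 for no effect and ±100 for the full control effect; nearly all actives have a fitted effect of over 50% in size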
Method in brief: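 Cells are seeded at 2500 per well and held 5 hr at 37 C. Compounds are added in concentration series for 24 hr, then CellTiter-Glo reagent is applied and luminescence read.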

[3] = target: Alpha-galactosidase A (Homo sapiens) (UniProt P06280); test: Counterscreen for Glucocerebrosidase Inhibitors: qHTS Assay for Human alpha-Galactosidase at pH 4.5 (AID 992); note: 0% is about no effect
Chain of Alpha-galactosidase A (Homo sapiens) (P06280 whole entry, looked up): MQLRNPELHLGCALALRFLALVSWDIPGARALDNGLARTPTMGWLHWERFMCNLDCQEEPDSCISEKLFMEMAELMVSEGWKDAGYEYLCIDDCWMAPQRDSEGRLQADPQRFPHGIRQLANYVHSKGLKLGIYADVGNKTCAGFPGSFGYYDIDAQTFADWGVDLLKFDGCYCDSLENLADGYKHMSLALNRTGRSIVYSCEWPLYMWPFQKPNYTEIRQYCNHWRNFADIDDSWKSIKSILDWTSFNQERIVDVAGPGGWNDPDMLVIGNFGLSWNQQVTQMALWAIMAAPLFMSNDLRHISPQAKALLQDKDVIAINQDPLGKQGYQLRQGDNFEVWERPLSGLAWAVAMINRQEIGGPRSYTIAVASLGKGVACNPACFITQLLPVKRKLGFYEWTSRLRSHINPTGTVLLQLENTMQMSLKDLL
Method in brief: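 Citrate buffer pH 4.5, Tween-20 0.005%. Enzyme 2 nM, substrate 80 uM, 20 min RT. Stop pH 10. Fluorescence Ex 365/Em 440. AC50 by Hill fit.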

[4] = Cell Viability - LYMP1-002 - Assay at 24 hr (AID 993); note: % is set by controls: 0 for no effect and ±100 for the full control effect
Method in brief: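 Acute toxicity is measured as concentration-dependent loss of cellular ATP in a human lymphoblastoid line (Coriell LYMP1-002) after 24 h treatment in complete medium. ATP is quantified by luciferase luminescence and AC50 derived by Hill modelling.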

[5] = Cell Viability - LYMP1-002 - Assay at 40 hr (AID 994);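 note: 0% = DMSO only and full inhibition = 92 µM tetraoctylammonium bromide; nearly all actives have a fitted effect of over 60% in size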
Method in brief: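 Cells are plated at 2500 per well and rested 5 hr at 37 C. Compounds are added and incubated 40 hr at 37 C. CellTiter-Glo reagent is added for 30 min at room temperature before luminescence is read.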

[6] = target: alpha-glucosidase (Oryza sativa, rice) (UniProt Q653V4); test: Counterscreen for Glucocerebrosidase Inhibitors: qHTS Assay for Rice alpha-Glucosidase at pH 5.0 (AID 997);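 note: 0% = full activity with enzyme and -100% = basal without enzyme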
Method in brief: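 Endpoint fluorogenic assay at pH 5.0: compounds (0.7 nM to 77 uM) titrated against 4 nM rice enzyme and 400 uM 4-MU-alpha-glucoside for 20 min at room temperature; NaOH/glycine stop, read ex 365/em 440 nm, Hill-fitted AC50.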

[7] = target: Alpha-galactosidase (Coffea arabica) (UniProt Q42656); test: Counterscreen for Glucocerebrosidase Inhibitors: qHTS Assay for Coffee Bean alpha-Galactosidase at pH 5.9 (AID 998);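 note: plate controls were uninhibited enzyme for no effect and no-enzyme basal signal for full effect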
Chain of Alpha-galactosidase (Coffea arabica) (Q42656 whole entry, looked up): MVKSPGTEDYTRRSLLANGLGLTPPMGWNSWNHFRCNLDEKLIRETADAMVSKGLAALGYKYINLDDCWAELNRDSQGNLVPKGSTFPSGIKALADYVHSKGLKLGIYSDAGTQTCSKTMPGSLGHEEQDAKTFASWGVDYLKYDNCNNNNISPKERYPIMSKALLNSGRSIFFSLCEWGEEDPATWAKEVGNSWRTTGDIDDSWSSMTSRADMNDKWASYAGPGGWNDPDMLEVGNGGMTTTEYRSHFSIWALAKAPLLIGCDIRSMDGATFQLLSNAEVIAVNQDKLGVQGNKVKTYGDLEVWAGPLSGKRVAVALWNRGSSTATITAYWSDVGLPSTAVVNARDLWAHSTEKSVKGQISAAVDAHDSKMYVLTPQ
Method in brief: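 Fluorogenic 4-MU substrate hydrolysis, 80 uM substrate and 2 nM coffee bean alpha-galactosidase, pH 5.9 citrate buffer, 20 min at room temperature, then NaOH/glycine stop. Titration 0.7 nM–77 uM, normalized to no-enzyme and enzyme controls, AC50 via Hill equation.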

[8] = Validation of Assay for Modulators of Lamin A Splicing (AID 1459; active = well fitted curve in the direction sought with a large enough effect in the signal ratio; the % refers to the signal ratio;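 note: cells exposed to compound for two days before reading; 0% is about no effect; ratio rise marks activators and ratio drop marks inhibitors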)
Method in brief: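 S3 HeLa cells stably expressing a lamin A-EGFP splicing minigene and DsRed2 were seeded at 600 cells/well in Opti-MEM with 2% FBS, pin-dosed, and incubated 48 hrs at 37 °C, 5% CO2. Laser-scanning cytometry (488 nm) gave GFP/RFP total intensity ratio.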

[9] = qHTS Assay for Lipid Storage Modulators (AID 1519; calls by dose curve; for activity change, negative = inhibition: % is set by controls: 0 for no effect and ±100 for the full control effect); settings: Drosophila S3 cells, BODIPY lipid droplet/cell ratio, laser cytometry, cells loaded with oleic acid; for activity change, negative = inhibition: at 57.5 µM (top of the series)
Method in brief: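 Cells seeded at 5,000 per well were treated with compounds over a concentration series and loaded with oleic acid (400 uM, as added). Lipid droplet fluorescence (488 nm excitation, 500-530 nm channel) was read by laser-scanning cytometry and normalized to 20 uM Triacsin C.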

[10] = target: DNA repair nuclease/redox regulator APEX1 (Homo sapiens) (UniProt P27695); test: qHTS Validation Assay for Inhibitors of the Human Apurinic/apyrimidinic Endonuclease 1 (APE1) (AID 1705; note: potency is the fitted concentration of half-maximal effect;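 for activity change, negative = inhibition: TAMRA fluorescence gain over two minutes as APE1 cuts a quenched THF abasic duplex; % is set by controls: 0 for no effect and ±100 for the full control effect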)
Chain of DNA repair nuclease/redox regulator APEX1 (Homo sapiens) (P27695 whole entry, looked up): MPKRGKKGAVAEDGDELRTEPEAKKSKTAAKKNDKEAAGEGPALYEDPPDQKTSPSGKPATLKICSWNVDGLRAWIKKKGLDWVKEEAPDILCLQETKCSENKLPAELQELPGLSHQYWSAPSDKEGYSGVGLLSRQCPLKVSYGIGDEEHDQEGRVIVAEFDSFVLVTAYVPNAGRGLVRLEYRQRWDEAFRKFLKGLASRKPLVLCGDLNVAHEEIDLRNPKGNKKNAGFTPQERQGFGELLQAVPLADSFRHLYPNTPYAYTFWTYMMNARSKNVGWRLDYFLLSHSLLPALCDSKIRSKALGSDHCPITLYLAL
Method in brief: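 Human APE1 was preincubated with compound for 15 min at room temperature, then 50 nM (final) THF-abasic double-stranded DNA substrate bearing 5'-TAMRA and 3'-BHQ-2 was added. Incision-driven fluorescence rise (ex 525/em 598 nm) was read kinetically.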

[11] = Counterscreen for APE1 Inhibitors: Fluorescent Dye Displacement Validation Assay (AID 1707);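 note: plate controls were ThO with dsDNA and no compound for no effect and ThO without dsDNA for full effect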
Method in brief: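 Signal: ThO fluorescence (ex 480 nm/em 540 nm) on binding 50 nM dsDNA; displacement by test compound reduces it. Conditions: 250 nM dye, 50 mM Tris-HCl pH7.5, 2 mM MgCl2, 50mM NaCl, 0.01% Tween-20.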

[12] = target: Endonuclease 4 (Escherichia coli (strain K12)) (UniProt P0A6C1); test: Counterscreen for APE1 Inhibitors: qHTS Validation Assay for Inhibitors of Endonuclease IV (AID 1708); note: % is set by controls: 0 for no effect and ±100 for the full control effect
Method in brief: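 Incision of a double-stranded 50 nM TAMRA/BHQ-2 abasic substrate was followed kinetically (525/598 nm, reads every 60 s) after 15 min enzyme–compound preincubation with 2 nM EndoIV in pH 7.5 Tris buffer with MgCl2, DTT and Tween-20; concentration-response format.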

[13] = qHTS for differential inhibitors of proliferation of Plasmodium falciparum line 7G8 (AID 1815);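 note: parasite growth measured after three days of incubation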; note: potency is the fitted concentration of half-maximal effect;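 for activity change, negative = inhibition: plate controls were vehicle wells for no effect and reference inhibitor wells for full effect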
[14] = qHTS for differential inhibitors of proliferation of Plasmodium falciparum line GB4 (AID 1816); settings: Potency: Plasmodium falciparum GB4 proliferation inhibition;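 note: parasite growth measured after 72 h incubation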; note: potency is the fitted concentration of half-maximal effect;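 for activity change, negative = inhibition: 0% = vehicle DMSO and -100% = reference inhibitor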
[15] = qHTS for differential inhibitors of proliferation of Plasmodium falciparum line 3D7 (AID 1876); note: potency is the fitted concentration of half-maximal effect
[16] = qHTS for differential inhibitors of proliferation of Plasmodium falciparum line D10 (AID 1877);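 note: parasites grown with compound for 72 h before DNA staining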; note: potency is the fitted concentration of half-maximal effect;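 for activity change, negative = inhibition: plate controls were vehicle wells for no effect and reference inhibitor wells for full effect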
[17] = qHTS for differential inhibitors of proliferation of Plasmodium falciparum line Dd2 (AID 1882); settings: Potency: Plasmodium falciparum Dd2 proliferation inhibition; note: nearly all actives have a fitted effect of over 65% in size; note: potency is the fitted concentration of half-maximal effect;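 for activity change, negative = inhibition: plate controls were DMSO vehicle for no effect and 0.29 µM artemisinin for full effect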
Method in brief: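 SYBR Green DNA fluorescence (ex 485, em 535 nm) after overnight lysis quantifies parasite growth; compound exposure lasted 72 h at 37 C on infected red cells at 2.5% hematocrit, 0.3% parasitemia (final). Artemisinin 0.29 uM and vehicle wells define normalization.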

[18] = qHTS for differential inhibitors of proliferation of Plasmodium falciparum line W2 (AID 1883); settings: Potency: Plasmodium falciparum W2 proliferation inhibition;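 note: parasites grown with compound for 72 h before lysis and staining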; note: potency is the fitted concentration of half-maximal effect;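 for activity change, negative = inhibition: 0% = vehicle wells and -100% = control inhibitor wells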
[19] = qHTS for differential inhibitors of proliferation of Plasmodium falciparum line HB3 (AID 1886); settings: Potency: Plasmodium falciparum HB3 proliferation inhibition;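 note: parasites grown with compound for 72 h before SYBR Green readout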; note: potency is the fitted concentration of half-maximal effect;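 for activity change, negative = inhibition: plate controls were vehicle for no effect and reference inhibitor for full effect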
[20] = qHTS Assay for Modulators of Human Peripheral Myelin Protein 22 (PMP22) Expression/Activity (AID 1967; active = well fitted curve in the direction sought with a large enough effect in the signal ratio; the % refers to the signal ratio;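 note: 0% = untreated cells and 100% end not stated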)
Method in brief: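 MSC80 mouse Schwann cells stably carrying Pmp22 promoter–green click beetle luciferase plus EF-alpha–red luciferase control were dosed for 24h at 37 °C. Dual-colour luminescence was filter-overlap corrected; %Activity came from green/red ratio versus untreated cells.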

[21] = measured here: cell count channel max response
[22] = measured here: lipid channel max response

O=C1C=CC(=O)C=C1
active: Potency [1] 31.6 µM | Potency [10] 14.1 µM
-25.7%: max response [9, 21]
-24.4%: max response [9, 22]
inactive: Potency [2] | outcome [3] | Potency [4] | Potency [5] | outcome [6] | outcome [7] | outcome [8] | activity change, negative = inhibition [9] 0.0539% | Potency [11] | Potency [12] | Potency [13] | Potency [14] | Potency [15] | Potency [16] | Potency [17] | Potency [18] | Potency [19] | outcome [20]

C[N+]1(C)CCN(c2ccccc2)CC1
-16.2%: max response [9, 22]
inactive: outcome [3] | outcome [6] | outcome [7] | outcome [8] | activity change, negative = inhibition [9] 1.07% | Potency [10] | Potency [11] | Potency [12] | Potency [13] | Potency [14] | Potency [16] | Potency [17] | Potency [19]
-21.1%: max response [9, 21]

CN(C(=O)Cc1ccc(Cl)c(Cl)c1)C(CN1CCCC1)c1cccc(OCC(=O)O)c1 (stereo unspecified)
inactive: outcome [8] | activity change, negative = inhibition [9] 2.91% | Potency [10] | Potency [11] | Potency [12] | Potency [15] | Potency [17] | Potency [19]
8.86%: max response [9, 21]
13%: max response [9, 22]
active: Potency [18] 14.1 µM

Cc1o[nH]c(=O)c1CC(N)C(=O)O (stereo unspecified)
inactive: outcome [8] | activity change, negative = inhibition [9] 0.836% | Potency [10] | Potency [11] | Potency [12] | Potency [13] | Potency [14] | Potency [15] | Potency [16] | Potency [17] | Potency [18] | Potency [19] | outcome [20]
-21.1%: max response [9, 21]
-19%: max response [9, 22]

CC(N)Cc1c[nH]c2ccc(O)cc12 (stereo unspecified)
8.43%: max response [9, 21]
inactive: outcome [8] | activity change, negative = inhibition [9] -0.0169% | Potency [10] | Potency [11] | Potency [12] | Potency [13] | Potency [14] | Potency [15] | Potency [16] | Potency [17] | Potency [18] | Potency [19] | outcome [20]
9.94%: max response [9, 22]

NNC(N)=O
-7.06%: max response [9, 22]
inactive: Potency [1] | Potency [2] | outcome [3] | Potency [4] | Potency [5] | outcome [6] | outcome [7] | outcome [8] | activity change, negative = inhibition [9] 1.16% | Potency [10] | Potency [11] | Potency [13] | Potency [14] | Potency [15] | Potency [16] | Potency [17] | Potency [18] | Potency [19] | outcome [20]
-7.78%: max response [9, 21]

CCCN(CCC)CCc1c[nH]c2ccc(C(N)=O)cc12
inactive: outcome [3] | outcome [6] | outcome [7] | outcome [8] | activity change, negative = inhibition [9] 1.01% | Potency [10] | Potency [11] | Potency [12] | Potency [13] | Potency [14] | Potency [15] | Potency [16] | Potency [17] | Potency [19]
-33.9%: max response [9, 22]
-28.4%: max response [9, 21]

CCCN(CCC)C1CCc2cccc(O)c2C1 (stereo unspecified)
-31.4%: max response [9, 21]
inactive: outcome [8] | activity change, negative = inhibition [9] -0.917% | Potency [10] | Potency [11] | Potency [12] | Potency [13] | Potency [14] | Potency [15] | Potency [16] | Potency [17] | Potency [18] | Potency [19] | outcome [20]
-33.3%: max response [9, 22]

NNC(=O)c1ccc(O)cc1
-17.6%: max response [9, 21]
-15.4%: max response [9, 22]
inactive: outcome [3] | outcome [6] | outcome [7] | outcome [8] | activity change, negative = inhibition [9] 0.0246% | Potency [10] | Potency [11] | Potency [13] | Potency [14] | Potency [15] | Potency [16] | Potency [17] | Potency [18] | Potency [19]

NCCc1c[nH]c2ccc(C(N)=O)cc12
2.92%: max response [9, 21]
inactive: outcome [3] | outcome [6] | outcome [7] | outcome [8] | activity change, negative = inhibition [9] -0.884% | Potency [10] | Potency [11] | Potency [13] | Potency [14] | Potency [15] | Potency [16] | Potency [17] | Potency [19] | outcome [20]
1.87%: max response [9, 22]

C=CCN1C[C@@H](C)N([C@H](c2ccc(C(=O)N(CC)CC)cc2)c2cccc(OC)c2)C[C@@H]1C
0%: max response [9, 22]
active: Potency [13] 2.82 µM | Potency [14] 3.98 µM | Potency [15] 3.16 µM | Potency [16] 7.08 µM | Potency [17] 8.91 µM | Potency [18] 3.16 µM | Potency [19] 4.47 µM
-2.68%: max response [9, 21]
inactive: outcome [8] | activity change, negative = inhibition [9] 2.23% | Potency [10] | Potency [11] | Potency [12]

CCCn1c(C)c(C(=O)c2ccc3ccccc3c2)c2ccccc21
16.6%: max response [9, 22]
inactive: outcome [3] | outcome [6] | outcome [7] | outcome [8] | activity change, negative = inhibition [9] -0.784% | Potency [10] | Potency [11] | Potency [17]
active: Potency [13] 7.94 µM | Potency [14] 10 µM | Potency [15] 10 µM | Potency [16] 14.1 µM | Potency [18] 10 µM | Potency [19] 12.6 µM
17.8%: max response [9, 21]

CN1CCc2cccc(Cl)c2CC1
-8.1%: max response [9, 22]
inactive: outcome [3] | outcome [6] | outcome [7] | outcome [8] | activity change, negative = inhibition [9] 0.882% | Potency [10] | Potency [11] | Potency [12] | Potency [13] | Potency [15] | Potency [16] | Potency [17] | Potency [19] | outcome [20]
-8.27%: max response [9, 21]

N[C@@H](Cn1oc(=O)[nH]c1=O)C(=O)O
26.9%: max response [9, 22]
22.6%: max response [9, 21]
inactive: outcome [3] | outcome [6] | outcome [7] | outcome [8] | activity change, negative = inhibition [9] 3.82% | Potency [10] | Potency [11] | Potency [12] | Potency [13] | Potency [14] | Potency [15] | Potency [16] | Potency [17] | Potency [18] | Potency [19] | outcome [20]
